Reference: PubChem BioAssay (NCI)
The panel holds about 79,000 compounds, 15% with a hit somewhere; the sample as a whole holds those more often. The source made the active and inactive calls. Rule as the data show it: active = growth inhibition above about 70%; inactive = the rest.

Key:
[1] = NCI Yeast Anticancer Drug Screen. Data for the rad50 strain (AID 155);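 also: 0% = growth of vehicle-only cultures of the same strain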; conditions: S. cerevisiae rad50 strain growth inhibition; at 50.0 µM; stronger effect = higher value
Method in brief: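 Compounds were tested on a yeast strain with an engineered DNA damage repair alteration; the reported value is growth inhibition normalised to vehicle treatment.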

[2] = NCI Yeast Anticancer Drug Screen. Data for the mec2-1 strain (AID 157); conditions: S. cerevisiae mec2-1 strain, at 50.0 µM, stronger effect = higher value
Method in brief: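 Growth inhibition is read against vehicle-treated controls after compound exposure of the mec2-1 yeast strain, which is defective in DNA damage repair or cell cycle control.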

[3] = NCI Yeast Anticancer Drug Screen. Data for the sgs1 mgt1 strain (AID 161);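 also: 0% = growth of cultures given vehicle only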; conditions: S. cerevisiae sgs1 mgt1 strain, at 50.0 µM, stronger effect = higher value
Method in brief: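 Percent growth inhibition was derived by comparing compound-exposed mutant yeast with vehicle-exposed cultures. The strain carries alterations in DNA damage repair.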

[4] = NCI Yeast Anticancer Drug Screen. Data for the cln2 rad14 strain (AID 165);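 also: 0% = growth equal to vehicle treated cultures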; conditions: S. cerevisiae cln2 rad14 strain, at 50.0 µM, stronger effect = higher value
Method in brief: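 Growth inhibition, relative to vehicle-treated controls, is the read-out. The test organism is a yeast strain with defined genetic alterations, cln2 rad14.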

[5] = NCI Yeast Anticancer Drug Screen. Data for the bub3 strain (AID 167); conditions: S. cerevisiae bub3 mutant strain, at 50.0 µM, stronger effect = higher value
Method in brief: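 Growth of a checkpoint-deficient yeast mutant is measured after compound exposure. Values represent inhibition relative to vehicle.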

[6] = NCI Yeast Anticancer Drug Screen. Data for the mlh1 rad18 strain (AID 175); conditions: S. cerevisiae mlh1 rad18 strain growth inhibition; at 50.0 µM; stronger effect = higher value
Method in brief: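 Cells of a genetically altered yeast strain, deficient in DNA damage repair, were treated with compound. Their growth was then compared with that of vehicle-treated cultures to give inhibition.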

Measured: growth inhibition

CC(=O)NNC(=S)/N=C\c1c(O)[nH]c(=O)[nH]c1=O
inactive: [1] -23.1% | [2] -30.1% | [3] -15.4% | [4] -0.6% | [5] -4% | [6] -9.85%

Nc1ccc(Nc2cc(=O)[nH]c(=O)[nH]2)cc1Cl
inactive: [1] 5.8% | [2] 6.6% | [3] 14.1% | [4] 6.2% | [5] -3.2% | [6] -20.8%

Cn1cnc2ncnc(Nc3ccc(Cl)cc3)c21
inactive: [1] 5.25% | [2] -16% | [3] 4% | [4] -24.2% | [5] 10% | [6] -6.1%

CCOC(=O)c1[nH]c(C(=O)O)c(C(=O)OCC)c1C
inactive: [1] 7.3% | [2] 3.7% | [3] 4.85% | [4] -12.8% | [5] -5.3% | [6] -10.1%

NNC(N)=Nc1cccc2ccccc12
inactive: [1] -2.9% | [2] -7.5% | [3] 0.35% | [4] 15.7% | [5] 11.4% | [6] -18.6%

CCc1ccccc1NC(=O)C(=O)C(C#N)c1ccccc1Cl (configuration not stated)
inactive: [1] -7.2% | [2] -30.6% | [3] -17.6% | [4] 3.55% | [5] 6.3% | [6] -9.45%

O=C1N=C(c2c[nH]c3ccccc23)C(=O)N1
inactive: [1] -1.8% | [2] 6.9% | [3] 15.9% | [4] 12.6% | [5] -1.45% | [6] 8.8%

CN(N)C(=O)Nc1cccc(Cl)c1
inactive: [1] 13.1% | [2] 8.55% | [3] 16.4% | [4] -5.25% | [5] 2.7% | [6] 17.3%

COc1ccc(C(CC(=O)O)c2ccc(OC)cc2OC)cc1 (configuration not stated)
inactive: [1] -0.3% | [2] 0.8% | [3] 11.8% | [4] -24.5% | [5] 0.85% | [6] 6.95%

Cc1cc(Cc2ccc3c(c2)OCO3)ccc1OCC(=O)O
inactive: [1] 15.1% | [2] 18.3% | [3] 15.6% | [4] 13.4% | [5] 20.8% | [6] 23.8%

Nc1ccc2c(c1)C(=O)c1ccccc1C2=O
inactive: [1] 4.4% | [2] -1.55% | [3] -12.9% | [4] 6.55% | [5] 8.95% | [6] -0.55%

O=c1oc2c3ccc4ccccc4c3n(Cc3nc4ccccc4[nH]3)c2c2ccccc12
inactive: [1] 22.1% | [2] 12.2% | [3] 19.7% | [4] 28.6% | [5] 14.6% | [6] 25.2%

Cc1cc(S(=O)(=O)Nc2n[nH]c(Nc3ccc4ccccc4c3)n2)c(S)cc1Cl
inactive: [1] 34.2% | [2] 5.85% | [3] 29.2% | [4] 36.5% | [5] 35.9% | [6] 39.9%

Cc1ccc2c(c1)nc(-c1ccccn1)n2CCc1ccncc1
inactive: [1] 62.5% | [2] 34.1% | [6] 53.8%
active: [3] 77% | [4] 90.3% | [5] 92.7%

Cc1ccc(C2(C#N)CCCC2)cc1
inactive: [1] 5.55% | [2] -1% | [3] 12% | [4] 3.85% | [5] 15.6% | [6] 4.7%

COC(=O)c1ccc(/C=C2\N=C(C)OC2=O)cc1
inactive: [1] -17.9% | [2] -28.6% | [3] 0.6% | [4] 12.2% | [5] -22.8% | [6] -17.9%

COC(=O)C(C)C1Sc2ccccc2NC1=O (configuration not stated)
inactive: [1] 4.6% | [2] 1.85% | [3] -17.3% | [4] -4% | [5] -16.6% | [6] 2.6%

O=C(/C=C/c1ccc(O)c(O)c1)c1ccc(O)c(O)c1O
inactive: [1] 14.3% | [2] -5.15% | [3] 4.45% | [4] -57.9% | [5] 8.55% | [6] 19.5%

CCCCN(CCCC)c1c([N+](=O)[O-])c(=O)nc2ccccn12
inactive: [1] 21.1% | [2] -3.35% | [3] 5.7% | [4] 11.7% | [5] 11.2% | [6] 37.9%

COc1ccc(C(=O)/C=C/c2cccc3ccccc23)cc1
inactive: [1] 15.4% | [2] 25.7% | [3] 30.9% | [4] -3.85% | [5] 33% | [6] 16.6%

CC(=O)OC/C=C(\C)CC(/C=C(C)/C=C/C1=C(C)CCCC1(C)C)S(=O)(=O)c1ccccc1 (configuration not stated)
inactive: [1] 35.5% | [2] 9.4% | [3] -6.15% | [4] 2.05% | [5] 0.2% | [6] -5.15%

Nc1ccccc1NC(=O)c1nc2ccccc2[nH]1
inactive: [1] 1.55% | [2] 15.2% | [3] 19.6% | [4] 6% | [5] 7.8% | [6] 4.5%

CC1CCC2(OC1)OC1CC3C4CCC5CC(O)CCC5(C)C4CC(=O)OC3(C)C1C2C (configuration not stated)
inactive: [1] -10.8% | [2] -23.6% | [3] -14.8% | [4] -7.35% | [5] -25% | [6] 2.2%

C[N+](C)(N)CCS(N)(=O)=O
inactive: [1] 0.15% | [2] -9.8% | [3] 5.6% | [4] -22.4% | [5] 26.7% | [6] 0.5%

CCOC(=O)c1cnc(NCCCCCCNc2ncc(C(=O)OCC)c(=O)[nH]2)[nH]c1=O
inactive: [1] 29.7% | [2] -1.5% | [3] -3.65% | [4] -6.8% | [5] -3.1% | [6] 21.7%

COC(=O)C[C@H]1CCC2(OCCO2)[C@]1(C)C(=O)OC
inactive: [1] -10.7% | [2] -11.6% | [3] -11.2% | [4] -23.4% | [5] -6.9% | [6] -27.1%

CC(=O)C1CCC2C3CC=C4CC(O)C=CC4(C)C3CCC12C (configuration not stated)
inactive: [1] 7.6% | [2] 22.1% | [3] 11.2% | [4] -1.65% | [5] 5.1% | [6] 17.9%

N#CCC(=O)NCCc1ccccn1
inactive: [1] -6.75% | [2] -3.7% | [3] -13.8% | [4] -44.6% | [5] 10.2% | [6] -9.05%

Nc1c(Cl)ncnc1NCCN1CCOCC1
inactive: [1] -3.85% | [2] 1.9% | [3] 1.55% | [4] -22.1% | [5] -17.5% | [6] -18.4%

COC(=O)/C(C#N)=C/Sc1ccccc1
inactive: [1] 61.6% | [2] 33.7% | [3] 38% | [4] 7.2% | [5] 26.6% | [6] -7.7%

C1CCC(C2CCCC2)CC1
inactive: [1] 7.5% | [2] -0.35% | [3] -13% | [4] -32.6% | [5] -17.2% | [6] 4.15%

CC(=O)OC1CCC2(C)C(=CCC3C4CCC(=O)NC4(C)CCC32)C1 (configuration not stated)
inactive: [1] 43% | [2] -1.8% | [3] 52.7% | [4] -4.95% | [5] 8.4% | [6] 28.9%

O=C(/C=C\c1ccccc1Cl)/C=C/c1ccccc1Cl
inactive: [1] 11.2% | [2] 2.75% | [3] -4.6% | [4] -42.3% | [5] -0.35% | [6] 11.8%

NC(=O)NNCc1ccccc1
inactive: [1] -9.35% | [2] -0.3% | [3] -27.2% | [4] -17.4% | [5] -5.6% | [6] -53.8%

CCCC(C)(CCC)OC(=O)Nc1cccc2ccccc12
inactive: [1] -3% | [2] -4.2% | [3] -4.4% | [4] -10.7% | [5] 6.95% | [6] 15.2%

CCc1ccc(NC(=O)CCC(=O)O)cc1
inactive: [1] -1.15% | [2] -9.15% | [3] 4.75% | [4] -90.5% | [5] -4.9% | [6] -16.9%

O/N=C1/CC2CCCCC2CC1(O)c1ccccc1 (configuration not stated)
inactive: [1] 17.3% | [2] 19.1% | [3] 17.6% | [4] 18.4% | [5] -3.55% | [6] 30.4%

OCC1c2ccccc2C(CO)c2c1ccc1ccccc21 (configuration not stated)
inactive: [1] -0.3% | [2] -2.3% | [3] -7.1% | [4] 11.1% | [5] -9.15% | [6] 4.45%

COc1cc2c(NCCCCCCO[N+](=O)[O-])ncnc2c(OC)c1OC
inactive: [1] 26.6% | [2] -5.7% | [3] 40.8% | [4] 43.8% | [5] 39% | [6] 30.6%

CCOC(=O)CCCCCC(=O)OCC
inactive: [1] 4% | [2] 0.25% | [3] -2.7% | [4] 4.1% | [5] 12.8% | [6] 1.8%

Cc1c(F)cccc1NC(=O)OC(C)C
inactive: [1] 18.2% | [2] -5.15% | [3] -0.7% | [4] -50.8% | [5] 12.8% | [6] 5.1%

Brc1cc(Br)c(Br)cc1Br
inactive: [1] 6.1% | [2] 5.7% | [3] 8.6% | [4] 13.8% | [5] -3.65% | [6] 12.3%
